DT40 TDP1 CPT: DT40-hTDP1 cell growth loss with CPT. chicken DT40 Tdp1-/-;hTDP1 cells + 20 nM CPT, ATP luminescence, 48 h. Potency, µM (titrated, usually from 46.2 µM), for the others: top-dose activity change, negative = growth inhibition, hits mostly inhibitors. 420,000 compounds, 12% hits. AID 686979; also: % is scaled to controls: 0 for no effect and ±100 for the full control effect; nearly all actives have a fitted effect of over 55% in size
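Cell growth measured by CellTiter-Glo luminescence after a minimum 48 h, 37 C compound exposure with 20 nM CPT in Tdp1-knockout DT40 cells stably expressing hTDP1, seeded 400/well; qHTS titration format.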
ATXN viability: viability counter-screen for ATXN expression inhibitors; S2 cells (HEK-293 line with an ATXN2-luciferase reporter) viability, CellTiter-Fluor protease fluorescence, 24 h; Potency, µM (highest dose often 56.7 µM), hits mostly cytotoxic; 400,000 compounds, 0.49% hits; also: nearly all actives have a fitted effect of over 40% in size
HepG2 viability: counter-screen for TGF-b inhibitors: cytotoxicity in HepG2 cells; HepG2 CAGA-GFP viability, ATP luminescence, 18 h; Potency, µM (titrated, usually from 46.1 µM), for inactives: at the highest dose activity change, negative = cytotoxicity, usual class: cytotoxic; 410,000 compounds, 0.76% hits; AID 588856
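HepG2 CAGA-GFP cells (1000/well, DMEM with 1% FBS) received compound, then TGF-beta at 500 pg/mL final, and were incubated 18 hours at 37 degrees C. Viability was read by CellTiter-Glo luminescence. Media-only wells were set as complete cell-killing and DMSO as no toxicity.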
DT40 TDP1 no CPT: qHTS for Inhibitors of human tyrosyl-DNA phosphodiesterase 1 (TDP1): qHTS in cells in absence of CPT | DT40 Tdp1-/- hTDP1 cells, no CPT, ATP luminescence, 48 h | Potency, µM (doses to about 46.2 µM), without a hit: top-dose activity change, negative = growth inhibition, most hits filed as inhibitors | 420,000 compounds, 15% hits | AID 686978, 2013; also: % is scaled to controls: 0 for no effect and ±100 for the full control effect; nearly all actives have a fitted effect of over 55% in size
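Chicken DT40 Tdp1-/- cells complemented with human TDP1, screened without camptothecin (DMSO vehicle only), 400 cells/well. Compounds pin-transferred, cells incubated at 37 °C for at least 48 hr. Growth read as ATP-dependent luminescence (CellTiter-Glo, 30 min at RT).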
TGFb SMAD3 inh: TGF-b pathway inhibition | HepG2 CAGA-GFP TGF-b/SMAD3 reporter, GFP fluorescence, 18 h; TGF-beta stimulated, 500 pg/mL final | Potency, µM (top dose mostly 46.1 µM), inactives show top-dose activity, negative = inhibition, actives largely listed as inhibitors | 410,000 compounds, 1.2% hits; also: % is scaled to controls: 0 for no effect and ±100 for the full control effect; nearly all actives have a fitted effect of over 65% in size
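HEPG2 CAGA-GFP reporter cells (1000/well, DMEM with 1% FBS) received compounds, then recombinant TGF-beta at 500 pg/mL final for 18 hours at 37 degrees C. Per-cell GFP summed per well was normalised to unstimulated and stimulated DMSO controls before curve fitting.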
ATXN2 expr inh: inhibitors of ATXN2 expression; HEK-293 ATXN2-luciferase reporter, luminescence, 24 h; Potency, µM (top dose mostly 57 µM), inactives show top-dose activity change, negative = inhibition, hits mostly inhibitors; 360,000 compounds, 0.72% hits; AID 1745845; also: % is scaled to controls: 0 for no effect and ±100 for the full control effect; nearly all actives have a fitted effect of over 55% in size
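qHTS (up to 57 uM final) was run with 24 h compound exposure of reporter cells at 37 °C. Each well was multiplexed: SteadyGlo luminescence measured ATXN2-luciferase expression after a fluorogenic Gly-Phe-AFC viability readout (25 uM final).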
Starred values were filed as active, the others as inactive; i = inactive; ? = inconclusive; / = no result given; ! = not confirmed by another sample; [ ] = remark or other dose. Shown are actives, neighbours in structure and some others; about 17% of the full set was active somewhere. Calls follow the shape of the dose curve; as a rule, active = well fitted curve in the direction sought with a large enough effect; inconclusive = small, poorly fitted or top-dose-only effect, or another doubt; inactive = no such curve, though single readings can be large; an effect the other way counts as inactive or inconclusive. Potency is read from the fitted curve at half-maximal effect.

SMILES	DT40 TDP1 CPT	ATXN viability	HepG2 viability	DT40 TDP1 no CPT	TGFb SMAD3 inh	ATXN2 expr inh
CCOc1ccc(CNC(=O)Cn2nc(C)c3c(C)n(-c4ccc(C)cc4)nc3c2=O)cc1	?	i	-9.3%	-12.7%	?	-11.1%
CCN1C(=O)[C@H]2[C@@H](c3ccc(-c4ccc(OC)cc4)cc3)N3CCC[C@@]3(C(=O)OC)[C@H]2C1=O	?	i	-12.0%	14.6µM*	?	5.8%
Fc1ccccc1/C=N/Nc1ncnc2ccccc12	6.51µM*	i	-46.7%	14.6µM*	?	-9.1%
OCc1nc2ccccc2n1Cc1c(F)cccc1Cl	?	i	3.9%	14.6µM*!	2.8%	-0.6%
CCOc1ccccc1/C=C(\C#N)C(=O)NC1CC1	-19.3%	i	-12.5%	-17.5%	5.8%	-25.9%
COc1ccccc1-c1nc(SCC(=O)Nc2ccc(C)c(C)c2)n[nH]1	23.1µM*	i	-5.4%	23.1µM*	?	?
CC(C)NC(=O)N(C)C[C@@H]1OCc2cn(nn2)CCCC(=O)N([C@H](C)CO)C[C@H]1C	-0.6%	i	-1.2%	-7.2%	0.9%	8.4%
COc1ccc2cc(C(=O)N/N=C/c3sc4ccccc4c3O)ccc2c1	10.3µM*	i	-23.4%	7.31µM*	74.7%	?
O=C(CC1CCCC1)Nc1cc(S(=O)(=O)N2CCOCC2)ccc1O	8.2µM*	?	3.6%	?	-3.4%	-5.9%
CN(C(=O)C1CCCN(c2ncnc3c2nc2n3CCCCC2)C1)c1cccc(Cl)c1 (stereo not drawn)	13µM*	i	-22.7%	11.6µM*	?	-33.5%
CN(Cc1ccco1)c1ncnc2ccc(-c3ccc4c(c3)OCO4)cc12	18.4µM*	i	-18.6%	16.4µM*	-5.1%	0.0%
CCOc1cc(CNC(C)(C)CO)cc(Br)c1OCc1ccc(Cl)cc1Cl	20.6µM*	/	12.6µM*	20.6µM*	?	?
CCCC(=O)Nc1nc2ccc(NC(=O)c3ccccc3F)cc2s1	1.84µM*	i	-15.5%	2.06µM*	-3.0%	-12.1%
N=C1C(c2ccccc2)=C(O)CN1c1cccc2ccccc12	?	i	19.1%	?	-0.1%	5.6%
COc1ccc(/C=N/Nc2ncnc3c2[nH]c2ccccc23)c(OC)c1OC	-15.4%	i	-2.3%	-29.4%	?	7.1%
O=S(=O)(Cc1ccc(Cl)cc1)c1ccccc1-c1nnc(-c2ccc(Cl)cc2)o1	?	i	8.2%	?	8.4%	-11.5%
O=C1NCCSC1c1ccccc1 (stereo not drawn)	-4.3%	i	-4.5%	4.2%	?	4.5%
COc1cccc(NC(=S)N2CCCN(Cc3ccc(F)cc3)C2)c1	-9.6%	i	6.9%	23.1µM*	-18.9%	?
Cc1ccc(-c2nc3c(C)cc(Br)cn3c2Cc2ccsc2)cc1	18.4µM*	?	-43.7%	?	?	-0.4%
O=C(CNc1cccc(S(=O)(=O)N2CCCC2)c1)Nc1cccc(C(F)(F)F)c1	10.3µM*	?	-27.1%	11.6µM*	?	-33.8%
Cc1ccc(-c2noc(-c3ccc(NCc4ccco4)c([N+](=O)[O-])c3)n2)cc1	-9.2%	i	0.4%	-4.5%	-29.2%	25.2%
Cc1ccccc1Cn1cc(CCC(=O)N2CCOCC2)c2ccccc21	?	i	-20.3%	?	?	0.8%
Cc1nnc(SCc2nc3sc4c(c3c(=O)[nH]2)CCCC4)[nH]c1=O	-13.1%	i	-18.6%	-24.8%	-5.2%	-14.3%
Cn1cccc1C(=O)NC1CCCCC1	-14.4%	i	-2.2%	-11.5%	-16.3%	18.1%
CCCCN(C(=O)NC(=O)Nc1ccc(C)cn1)S(C)(=O)=O	3.8%	i	1.6%	0.4%	3.4%	/
SMILES	DT40 TDP1 CPT	ATXN viability	HepG2 viability	DT40 TDP1 no CPT	TGFb SMAD3 inh	ATXN2 expr inh
CC(CC(c1ccccc1)N1CCc2ccccc2C1)=NO (stereo not drawn)	?	i	-15.1%	18.4µM*	-4.1%	/
O=C(COC(=O)c1cccs1)NC12CC3CC(CC(C3)C1)C2	16.8%	i	14.6%	-2.6%	17.2%	-2.5%
COc1ccc(Cc2noc(CN3CCN(c4ccc(Cl)cn4)CC3)n2)cc1OC	?	?	-21.9%	18.4µM*	-24.8%	?
Cn1c(O)c(N=NC(=O)c2ccccc2O)c2ccccc21	13µM*	i	-8.3%	16.4µM*	-1.4%	47.0%
O=C1C2C3C=CC(C3)C2C(=O)N1Cc1cccnc1 (stereo not drawn)	-2.3%	i	-9.5%	-1.3%	1.9%	1.6%
CC(C)C[C@@H](CSc1ccccc1)N1CCN(CCc2ccccc2)CCC1=O	?	i	-8.0%	20.6µM*	?	19.5%
C/C=C(\C)C(=O)NCCN1Cc2ccccc2OC(c2ccccc2OC)C1 (stereo not drawn)	-7.3%[9.04 µM]	i	/	-26.9%	/	/
CC1CCC(=O)N(CCC#N)CC1 (stereo not drawn)	4.7%	i	1.3%	0.8%	?	-1.0%
CCCn1ccc2c(OCC(=O)Nc3ccc(F)cc3F)cccc2c1=O	16.4µM*	?	-15.9%	?	-12.8%	-11.1%
N#C/C(=C\c1ccc(F)c(Br)c1)C(=O)NC1CC1	?	i	-5.9%	?	0.0%	-5.6%
COc1cc(OC)c(OC)cc1/C=C/c1nccc2ccccc12	?	/	-16.8%	?	-20.1%	/
Cc1cc(N/N=C/c2cccc(Cl)c2)nc(NCc2ccccc2)n1	8.2µM*	?	10µM*	7.31µM*	20µM*	?
Brc1ccc(/C=N/Nc2ncnc3c2cnn3Cc2ccccc2)cc1	18.4µM*	i	-8.7%	14.6µM*	9.6%	?
O=C(Nc1ccccc1F)c1ccc(-n2cncn2)nc1	-14.4%	i	0.6%	-11.3%	-1.3%	21.0%
CCOC(=O)c1c(C)[nH]c(C(=O)Cn2nnc(-c3ccc(Cl)cc3)n2)c1C	-17.7%	?	-12.7%	?	2.0%	?
O=C(O)C1CC=CCC1C(=O)N1CCN(c2nc(-c3ccccc3)c3ccccc3n2)CC1 (stereo not drawn)	18.4µM*	i	-31.5%	?	-29.2%	-4.7%
